Assay results from PubChem BioAssay (NCATS).
Where “and” joins values, the source holds several entries; their conditions need not be identical. Equal values may be shown once. Results filed as inconclusive are left out. A call without a number means that no potency is given here. Calls of active or inactive are those of the source. Calls follow the shape of the dose curve; as a rule, active = well fitted curve in the direction sought with a large enough effect; inconclusive = small, poorly fitted or top-dose-only effect, or another doubt; inactive = no such curve, though single readings can be large; an effect the other way counts as inactive or inconclusive.

System: not listed separately
Experiment: qHTS of pediatric cancer cell lines to identify multiple opportunities for drug repurposing: Confirmatory screen for SK-N-SH cells (AID 1347129);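 also: cells exposed to compound for 48 h before viability read; nearly all actives have a fitted effect of over 60% in size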
Conditions: SK-N-SH neuroblastoma cell viability; series mostly up to 46.1 µM
Outline: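 Viability after 48 h compound treatment at 37C, 500-1,000 cells/well, read as ATP luminescence with CellTiter-Glo. Primary screens used 11-point (MIPE, 0.78 nM-46 µM) or 8-point (NPC, 0.59 nM-46 µM) final concentrations; follow-up screens used 11-point dilutions.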
Potency is read from the fitted curve at half-maximal effect.

Row | SMILES | Potency
1 | COC(=O)Nc1nc2ccc(Sc3ccccc3)cc2[nH]1 | 5.9 µM (active)
2 | CCCCOc1ccc(CC(=O)NO)cc1 | inactive
3 | CC(C)(C)C(=O)OCOP(=O)(COCCn1cnc2c(N)ncnc21)OCOC(=O)C(C)(C)C | inactive
4 | Cn1nnc2c(C(N)=O)ncn2c1=O | inactive
5 | Nc1nc(N)c2nc(CNc3ccc(C(=O)NC(CCC(=O)O)C(=O)O)cc3)cnc2n1 (configuration not stated) | inactive
6 | CCOC(=O)c1ccc(C#Cc2ccc3c(c2)C(C)(C)CCS3)nc1 | inactive
7 | CN1CCCC(n2nc(Cc3ccc(Cl)cc3)c3ccccc3c2=O)CC1 (configuration not stated) | 20.9 µM (active)
8 | N=C(N)c1ccc(OCCCCCOc2ccc(C(=N)N)cc2)cc1 | inactive
9 | CC1CC2C3CCC4=CC(=O)C=C[C@]4(C)[C@@]3(F)[C@@H](O)C[C@]2(C)[C@@]1(O)C(=O)CO (some centres not stated) | inactive
10 | CNS(=O)(=O)CCc1ccc2[nH]cc(C3CCN(C)CC3)c2c1 | inactive
11 | CO[C@@]12[C@H](COC(N)=O)C3=C(C(=O)C(C)=C(N)C3=O)N1C[C@@H]1N[C@@H]12 | 14.8 µM (active)
12 | CC(C)(C#N)c1cc(Cn2cncn2)cc(C(C)(C)C#N)c1 | inactive
13 | Nc1nc(N)nc(-c2cc(Cl)ccc2Cl)n1 | inactive
14 | COC(=O)Nc1nc2ccc(S(=O)c3ccccc3)cc2[nH]1 (configuration not stated) | 2.96 µM (active)
15 | CC(C)NCC(O)c1ccc(NS(C)(=O)=O)cc1 (configuration not stated) | inactive
16 | CS(=O)(=O)c1ccc([C@@H](O)[C@@H](CO)NC(=O)C(Cl)Cl)cc1 | inactive
17 | Nc1[nH]c(=O)ncc1F | inactive
18 | CCC(=O)O[C@]1(C(=O)SCF)[C@H](C)C[C@H]2[C@@H]3C[C@H](F)C4=CC(=O)C=C[C@]4(C)[C@@]3(F)[C@@H](O)C[C@@]21C | inactive

Row | SMILES | Potency
19 | C[C@@H](CN1CC(=O)NC(=O)C1)N1CC(=O)NC(=O)C1 | inactive
20 | CCC(=O)O[C@]1(C(=O)CCl)[C@@H](C)C[C@H]2[C@@H]3CCC4=CC(=O)C=C[C@]4(C)[C@@]3(F)[C@@H](O)C[C@@]21C | inactive
21 | C[C@@H]1C[C@H]2[C@@H]3CCC4=CC(=O)C=C[C@]4(C)[C@@]3(Cl)[C@@H](O)C[C@]2(C)[C@@]1(OC(=O)c1ccco1)C(=O)CCl | 14.8 µM (active)
22 | COc1ccc(-c2ccc3cc(C(=O)O)ccc3c2)cc1C12CC3CC(CC(C3)C1)C2 | inactive
23 | CN(C)c1ccc(C(=C2C=CC(=[N+](C)C)C=C2)c2ccc(N(C)C)cc2)cc1 | 1.32 µM (active)
24 | COc1cc([C@@H]2c3cc4c(cc3[C@H](O)[C@H]3COC(=O)[C@H]23)OCO4)cc(OC)c1OC | inactive
25 | Oc1c(Cl)cc(Cl)c2cccnc12 | 20.9 µM (active)
26 | O=C(NCC1CN(c2ccc(N3CCOCC3=O)cc2)C(=O)O1)c1ccc(Cl)s1 (configuration not stated) | inactive
27 | CC(C(=O)O)c1ccc2c(c1)CC(=O)c1ccccc1S2 (configuration not stated) | inactive
28 | COc1ccc(C(=O)CC(=O)c2ccc(C(C)(C)C)cc2)cc1 | inactive
29 | COc1cc(NCc2ccc3nc(N)nc(N)c3c2C)cc(OC)c1OC | 4.69 µM (active)
30 | COc1cc2c(Nc3ccc(Br)cc3F)ncnc2cc1OCC1CCN(C)CC1 | 16.6 µM (active)
31 | COc1nc(N)nc2c1ncn2[C@@H]1O[C@H](CO)[C@@H](O)[C@@H]1O | inactive
32 | Nc1nc(=S)c2[nH]cnc2[nH]1 | 4.18 µM (active) and 3.72 µM (active)
33 | COc1cc2nc(N3CCCN(C)CC3)nc(NC3CCN(Cc4ccccc4)CC3)c2cc1OC | 8.33 µM (active)
34 | COC(=O)Nc1nc2ccc(C(=O)c3ccccc3)cc2[nH]1 | inactive
35 | CC(C)C[C@H](NC(=O)[C@H](CCc1ccccc1)NC(=O)CN1CCOCC1)C(=O)N[C@@H](Cc1ccccc1)C(=O)N[C@@H](CC(C)C)C(=O)[C@@]1(C)CO1 | 0.209 µM (active)
36 | CNC(=O)c1cc(Oc2ccc(NC(=O)Nc3ccc(Cl)c(C(F)(F)F)c3)cc2)ccn1 | 20.9 µM (active)

Target: N-terminal Xaa-Pro-Lys N-methyltransferase 1 (Homo sapiens) (UniProt Q9BV86)
Sequence (Q9BV86 whole entry, looked up): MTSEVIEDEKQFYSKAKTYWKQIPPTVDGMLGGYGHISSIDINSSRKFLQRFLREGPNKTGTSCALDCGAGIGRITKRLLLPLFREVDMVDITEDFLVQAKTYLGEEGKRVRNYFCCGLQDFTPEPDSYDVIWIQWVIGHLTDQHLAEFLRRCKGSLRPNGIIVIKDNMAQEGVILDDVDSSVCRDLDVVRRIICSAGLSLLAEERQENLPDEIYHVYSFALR
Experiment: qHTS Assay for Inhibitors of N-terminal methyltransferase 1 (NTMT1): LOPAC validation of the NTMT1 SAHH-coupled ThioGlo3 Assay (AID 1347143);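 also: SAH from peptide methylation measured as thiol fluorescence via SAHH coupling and ThioGlo3; nearly all actives have a fitted effect of over 70% in size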
Conditions: recombinant NTMT1, SAHH-coupled ThioGlo3 fluorescence; series mostly up to 114 µM
Outline: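 Recombinant human NTMT1 (125nM) was pre-incubated 1 min at room temperature with compounds over a concentration range, then a mix of 100uM SAM, 10uM SAHH and 15uM ThioGlo3 (concentrations in added reagent) was added. ThioGlo3 fluorescence (ex 340/em 450nm) after 30 min was normalized to the initial reading.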

Row | SMILES | Potency
37 | Nc1nc(N)c2nc(CNc3ccc(C(=O)NC(CCC(=O)O)C(=O)O)cc3)cnc2n1 (configuration not stated) | 56.2 µM (active)
38 | CC1CC2C3CCC4=CC(=O)C=C[C@]4(C)[C@@]3(F)[C@@H](O)C[C@]2(C)[C@@]1(O)C(=O)CO (some centres not stated) | inactive
39 | CNS(=O)(=O)CCc1ccc2[nH]cc(C3CCN(C)CC3)c2c1 | inactive
40 | CC(C)NCC(O)c1ccc(NS(C)(=O)=O)cc1 (configuration not stated) | inactive
41 | COc1cc2nc(N3CCCN(C)CC3)nc(NC3CCN(Cc4ccccc4)CC3)c2cc1OC | inactive

Target: Furin (Homo sapiens) (UniProt P09958)
Sequence (P09958 whole entry, looked up): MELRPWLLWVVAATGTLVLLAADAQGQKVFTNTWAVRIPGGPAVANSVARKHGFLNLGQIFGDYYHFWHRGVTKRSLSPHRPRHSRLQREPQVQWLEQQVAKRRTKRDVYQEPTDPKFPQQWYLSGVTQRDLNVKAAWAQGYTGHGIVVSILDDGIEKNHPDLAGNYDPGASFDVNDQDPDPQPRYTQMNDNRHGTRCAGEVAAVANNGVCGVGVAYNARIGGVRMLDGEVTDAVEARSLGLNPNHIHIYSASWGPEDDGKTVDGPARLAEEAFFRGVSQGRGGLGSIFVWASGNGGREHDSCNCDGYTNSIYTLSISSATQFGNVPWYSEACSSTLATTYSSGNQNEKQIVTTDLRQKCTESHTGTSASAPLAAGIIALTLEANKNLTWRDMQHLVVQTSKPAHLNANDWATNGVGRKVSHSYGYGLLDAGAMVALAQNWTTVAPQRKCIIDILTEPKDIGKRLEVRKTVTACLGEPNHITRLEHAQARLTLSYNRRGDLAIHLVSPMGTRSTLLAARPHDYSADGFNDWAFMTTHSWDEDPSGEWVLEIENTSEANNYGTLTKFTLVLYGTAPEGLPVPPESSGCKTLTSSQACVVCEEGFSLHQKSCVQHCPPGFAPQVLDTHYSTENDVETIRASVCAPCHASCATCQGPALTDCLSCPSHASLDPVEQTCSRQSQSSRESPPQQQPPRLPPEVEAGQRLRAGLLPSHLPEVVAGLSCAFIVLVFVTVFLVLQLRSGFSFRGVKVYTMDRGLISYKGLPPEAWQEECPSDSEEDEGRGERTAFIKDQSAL
Experiment: Furin counterscreen qHTS for Zika virus inhibitors (AID 1347149); also: nearly all actives have a fitted effect of over 70% in size
Conditions: furin enzymatic counterscreen, fluorogenic substrate; series mostly up to 57.5 µM
Outline: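 Fluorogenic cleavage of BOC-RVRR-AMC (2 microM final, Km ~15 µM) was monitored (ex 340, em 450 nm) at 37C after 15 min RT preincubation of 5 nM furin with compounds in HEPES pH 7.0 buffer with CaCl2 and Triton X-100. Percent inhibition was fitted to a 4-parameter Hill curve.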

Row | SMILES | Potency
42 | Nc1nc(N)c2nc(CNc3ccc(C(=O)NC(CCC(=O)O)C(=O)O)cc3)cnc2n1 (configuration not stated) | 19.1 µM (active)
43 | COc1ccc(-c2ccc3cc(C(=O)O)ccc3c2)cc1C12CC3CC(CC(C3)C1)C2 | inactive
44 | COc1cc(NCc2ccc3nc(N)nc(N)c3c2C)cc(OC)c1OC | 17.1 µM (active)
45 | Nc1nc(=S)c2[nH]cnc2[nH]1 | inactive
46 | COC(=O)Nc1nc2ccc(C(=O)c3ccccc3)cc2[nH]1 | inactive
47 | CNC(=O)c1cc(Oc2ccc(NC(=O)Nc3ccc(Cl)c(C(F)(F)F)c3)cc2)ccn1 | inactive
